# Measured values taken from ChEMBL document CHEMBL1961873, “Compounds: GSK PKIS; Assays: Nanosyn kinase panel” (2012).
# What was measured:
# [1] = target: T1, Serine/threonine-protein kinase D2 (Homo sapiens) (UniProt Q9BZL6); settings: at 1 µM;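 further: mean value of PRKD2 inhibition, from the GSK PKIS screening panel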
# T1 sequence (whole entry): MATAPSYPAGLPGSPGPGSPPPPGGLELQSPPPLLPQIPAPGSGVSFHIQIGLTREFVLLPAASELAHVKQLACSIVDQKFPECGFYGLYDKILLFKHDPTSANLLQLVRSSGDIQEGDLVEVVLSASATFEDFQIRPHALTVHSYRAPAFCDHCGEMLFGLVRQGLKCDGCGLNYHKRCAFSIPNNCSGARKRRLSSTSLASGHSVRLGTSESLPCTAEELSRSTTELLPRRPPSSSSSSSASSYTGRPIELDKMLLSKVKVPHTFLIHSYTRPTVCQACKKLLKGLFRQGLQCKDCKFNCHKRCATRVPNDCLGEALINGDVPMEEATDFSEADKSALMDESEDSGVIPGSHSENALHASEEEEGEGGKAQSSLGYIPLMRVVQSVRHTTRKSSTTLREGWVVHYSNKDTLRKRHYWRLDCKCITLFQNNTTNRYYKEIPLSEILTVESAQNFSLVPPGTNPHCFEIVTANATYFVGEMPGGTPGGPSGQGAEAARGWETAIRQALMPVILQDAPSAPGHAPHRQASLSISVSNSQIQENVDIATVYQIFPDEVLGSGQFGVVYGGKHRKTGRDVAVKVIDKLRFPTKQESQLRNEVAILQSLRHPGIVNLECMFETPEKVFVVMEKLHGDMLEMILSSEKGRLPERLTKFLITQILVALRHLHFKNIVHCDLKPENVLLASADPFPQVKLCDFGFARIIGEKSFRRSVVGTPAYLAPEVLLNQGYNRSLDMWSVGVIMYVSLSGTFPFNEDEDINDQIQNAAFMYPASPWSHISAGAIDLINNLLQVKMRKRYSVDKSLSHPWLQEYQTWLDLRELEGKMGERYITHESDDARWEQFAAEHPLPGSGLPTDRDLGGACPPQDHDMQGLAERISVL
# [2] = target: T2, Serine/threonine-protein kinase D3 (Homo sapiens) (UniProt O94806); settings: at 0.1 µM
# T2 sequence (whole entry): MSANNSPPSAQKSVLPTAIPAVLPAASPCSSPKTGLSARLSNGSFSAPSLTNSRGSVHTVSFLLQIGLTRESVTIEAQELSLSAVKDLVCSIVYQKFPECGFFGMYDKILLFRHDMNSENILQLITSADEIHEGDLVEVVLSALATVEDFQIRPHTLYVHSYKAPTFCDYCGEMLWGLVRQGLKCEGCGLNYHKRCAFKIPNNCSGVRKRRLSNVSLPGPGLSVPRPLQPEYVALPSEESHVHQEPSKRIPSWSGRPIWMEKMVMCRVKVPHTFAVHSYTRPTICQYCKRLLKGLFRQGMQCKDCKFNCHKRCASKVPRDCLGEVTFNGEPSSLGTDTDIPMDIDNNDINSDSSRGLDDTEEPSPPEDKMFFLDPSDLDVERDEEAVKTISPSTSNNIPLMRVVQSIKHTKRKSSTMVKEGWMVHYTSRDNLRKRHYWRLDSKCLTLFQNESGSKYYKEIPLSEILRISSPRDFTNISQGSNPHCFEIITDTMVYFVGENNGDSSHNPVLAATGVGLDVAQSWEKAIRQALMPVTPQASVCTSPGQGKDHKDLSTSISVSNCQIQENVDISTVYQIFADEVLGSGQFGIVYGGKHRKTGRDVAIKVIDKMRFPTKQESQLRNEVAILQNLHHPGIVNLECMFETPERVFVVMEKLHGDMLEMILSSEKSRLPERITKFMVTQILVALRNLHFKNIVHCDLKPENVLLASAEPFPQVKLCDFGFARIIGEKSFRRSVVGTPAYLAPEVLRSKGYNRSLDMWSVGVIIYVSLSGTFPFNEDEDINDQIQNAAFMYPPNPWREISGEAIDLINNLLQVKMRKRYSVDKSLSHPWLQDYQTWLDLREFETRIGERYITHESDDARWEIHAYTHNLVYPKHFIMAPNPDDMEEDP
# [3] = target: T2, Serine/threonine-protein kinase D3 (Homo sapiens); settings: at 1 µM
# [4] = target: T3, cGMP-dependent protein kinase 1 (Homo sapiens) (UniProt Q13976); settings: at 0.1 µM
# T3 sequence (whole entry): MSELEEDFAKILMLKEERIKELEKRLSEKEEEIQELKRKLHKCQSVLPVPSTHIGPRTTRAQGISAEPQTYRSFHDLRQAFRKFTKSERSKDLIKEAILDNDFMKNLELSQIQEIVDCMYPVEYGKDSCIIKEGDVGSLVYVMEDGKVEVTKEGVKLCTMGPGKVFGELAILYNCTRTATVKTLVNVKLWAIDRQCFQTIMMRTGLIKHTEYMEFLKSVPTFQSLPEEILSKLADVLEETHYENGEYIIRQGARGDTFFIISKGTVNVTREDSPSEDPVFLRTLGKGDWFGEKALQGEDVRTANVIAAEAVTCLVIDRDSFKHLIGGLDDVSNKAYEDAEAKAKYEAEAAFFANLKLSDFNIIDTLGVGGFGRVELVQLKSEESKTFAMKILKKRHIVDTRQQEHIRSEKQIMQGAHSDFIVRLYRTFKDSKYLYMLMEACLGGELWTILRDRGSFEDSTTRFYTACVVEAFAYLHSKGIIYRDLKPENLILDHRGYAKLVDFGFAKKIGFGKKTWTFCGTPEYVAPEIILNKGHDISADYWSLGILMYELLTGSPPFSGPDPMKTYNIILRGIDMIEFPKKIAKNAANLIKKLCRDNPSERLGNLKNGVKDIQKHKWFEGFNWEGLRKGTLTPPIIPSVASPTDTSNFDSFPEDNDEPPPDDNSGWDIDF
# [5] = target: T3, cGMP-dependent protein kinase 1 (Homo sapiens); settings: at 1 µM
# [6] = target: T4, cGMP-dependent protein kinase 2 (Homo sapiens) (UniProt Q13237); settings: at 0.1 µM
# T4 sequence (whole entry): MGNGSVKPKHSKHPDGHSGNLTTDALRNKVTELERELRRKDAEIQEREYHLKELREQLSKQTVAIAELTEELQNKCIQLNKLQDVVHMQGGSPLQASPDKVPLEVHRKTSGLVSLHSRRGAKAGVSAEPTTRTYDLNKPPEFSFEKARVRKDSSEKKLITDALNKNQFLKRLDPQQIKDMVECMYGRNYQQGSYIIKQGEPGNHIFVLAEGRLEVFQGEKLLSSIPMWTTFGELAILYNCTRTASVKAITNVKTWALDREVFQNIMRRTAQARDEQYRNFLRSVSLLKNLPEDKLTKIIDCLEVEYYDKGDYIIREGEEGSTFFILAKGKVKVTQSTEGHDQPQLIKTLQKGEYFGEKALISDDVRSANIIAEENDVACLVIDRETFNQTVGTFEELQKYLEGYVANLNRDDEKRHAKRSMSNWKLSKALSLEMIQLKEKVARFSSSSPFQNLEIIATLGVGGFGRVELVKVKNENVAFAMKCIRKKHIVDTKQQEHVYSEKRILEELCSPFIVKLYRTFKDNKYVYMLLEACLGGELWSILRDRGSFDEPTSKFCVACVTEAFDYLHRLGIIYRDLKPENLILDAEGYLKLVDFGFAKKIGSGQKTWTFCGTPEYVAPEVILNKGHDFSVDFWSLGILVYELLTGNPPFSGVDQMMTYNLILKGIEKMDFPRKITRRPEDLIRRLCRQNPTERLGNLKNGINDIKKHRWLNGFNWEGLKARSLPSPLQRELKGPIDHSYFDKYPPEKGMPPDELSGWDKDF
# [7] = target: T4, cGMP-dependent protein kinase 2 (Homo sapiens); settings: at 1 µM
# [8] = target: T5, cAMP-dependent protein kinase catalytic subunit PRKX (Homo sapiens) (UniProt P51817); settings: at 0.1 µM
# T5 sequence (whole entry): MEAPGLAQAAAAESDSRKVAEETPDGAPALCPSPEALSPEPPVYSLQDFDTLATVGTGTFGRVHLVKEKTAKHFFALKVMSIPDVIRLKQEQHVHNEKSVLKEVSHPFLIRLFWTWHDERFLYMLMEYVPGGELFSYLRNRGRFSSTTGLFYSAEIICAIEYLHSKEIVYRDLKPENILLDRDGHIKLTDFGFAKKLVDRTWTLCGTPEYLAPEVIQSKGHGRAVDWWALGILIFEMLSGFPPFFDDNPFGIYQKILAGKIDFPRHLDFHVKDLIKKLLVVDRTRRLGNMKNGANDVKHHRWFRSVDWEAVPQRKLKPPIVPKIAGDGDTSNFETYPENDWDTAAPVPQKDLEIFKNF
# [9] = target: T5, cAMP-dependent protein kinase catalytic subunit PRKX (Homo sapiens); settings: at 1 µM
# [10] = target: Rho-associated protein kinase 1 (Homo sapiens) (UniProt Q13464); settings: at 0.1 µM;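 further: values are mean percent inhibition of ROCK1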
# Sequence of Rho-associated protein kinase 1 (Homo sapiens) (Q13464 2-1354 limits assumed): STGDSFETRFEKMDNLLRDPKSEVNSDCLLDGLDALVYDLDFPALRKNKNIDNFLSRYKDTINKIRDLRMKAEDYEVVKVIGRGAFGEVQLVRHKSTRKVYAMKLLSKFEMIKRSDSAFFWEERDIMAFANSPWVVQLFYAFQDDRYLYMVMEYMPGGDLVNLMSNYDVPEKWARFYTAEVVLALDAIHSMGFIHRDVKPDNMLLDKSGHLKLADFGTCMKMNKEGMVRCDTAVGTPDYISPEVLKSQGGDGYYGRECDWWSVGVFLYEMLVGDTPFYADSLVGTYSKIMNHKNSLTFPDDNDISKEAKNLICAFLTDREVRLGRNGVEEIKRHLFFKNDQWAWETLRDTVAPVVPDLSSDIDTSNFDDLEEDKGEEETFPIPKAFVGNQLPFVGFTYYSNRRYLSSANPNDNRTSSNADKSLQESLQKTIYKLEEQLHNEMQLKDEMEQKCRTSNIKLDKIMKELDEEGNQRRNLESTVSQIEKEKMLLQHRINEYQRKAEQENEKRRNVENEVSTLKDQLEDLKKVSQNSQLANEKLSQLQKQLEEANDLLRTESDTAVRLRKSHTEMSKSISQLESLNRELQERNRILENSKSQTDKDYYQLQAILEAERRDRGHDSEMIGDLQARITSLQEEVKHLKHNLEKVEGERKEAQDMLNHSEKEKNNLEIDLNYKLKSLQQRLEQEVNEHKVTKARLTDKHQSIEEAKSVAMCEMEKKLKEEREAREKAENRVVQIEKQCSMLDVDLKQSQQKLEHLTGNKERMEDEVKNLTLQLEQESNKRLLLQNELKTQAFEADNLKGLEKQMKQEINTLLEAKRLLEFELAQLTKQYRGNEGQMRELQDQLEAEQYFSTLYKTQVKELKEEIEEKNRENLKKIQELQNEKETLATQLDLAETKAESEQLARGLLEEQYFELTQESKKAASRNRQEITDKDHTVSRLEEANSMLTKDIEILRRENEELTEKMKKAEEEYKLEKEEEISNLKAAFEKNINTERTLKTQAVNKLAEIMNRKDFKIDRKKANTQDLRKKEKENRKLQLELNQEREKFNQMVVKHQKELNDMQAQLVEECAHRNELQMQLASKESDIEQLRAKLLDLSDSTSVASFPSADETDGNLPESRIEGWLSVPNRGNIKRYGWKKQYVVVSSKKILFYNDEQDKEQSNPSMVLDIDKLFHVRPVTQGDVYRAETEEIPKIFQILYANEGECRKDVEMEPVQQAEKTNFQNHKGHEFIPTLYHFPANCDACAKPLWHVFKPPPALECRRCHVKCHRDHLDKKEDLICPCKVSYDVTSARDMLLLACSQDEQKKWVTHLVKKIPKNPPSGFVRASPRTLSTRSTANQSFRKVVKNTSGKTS
Compound,inhibition [1],inhibition [2],inhibition [3],inhibition [4],inhibition [5],inhibition [6],inhibition [7],inhibition [8],inhibition [9],inhibition [10]
Cc1cc(O)cc(C)c1/C=C/c1cncc(C(N)=O)c1,2.16%,3.14%,2.74%,2.79%,5.83%,0.33%,3.49%,1.71%,3.29%,2.2%
c1ccc(-c2n[nH]cc2-c2ccnc(-c3ccc(OCCn4ccnc4)cc3)c2)nc1,64.3%,7.07%,47.7%,0.59%,4.08%,1.04%,2.63%,2.32%,7.66%,4.13%
Cc1cc(O)cc(C)c1/C=C/c1cncc(C(=O)OC(C)(C)C)c1,1.78%,2.12%,2.64%,3.26%,3.58%,1.21%,2.65%,3.57%,6.36%,2.92%
COc1ccccc1-c1cc(/C=C2\C(=O)Nc3ncc(Br)cc32)cc(Br)c1O,6.48%,5.02%,6.21%,2.01%,5.3%,1.73%,5.97%,0.16%,0.16%,0.21%
Cc1c2ccc(N(C)c3ccnc(Nc4cccc(S(N)(=O)=O)c4)n3)cc2nn1C,0.98%,2.69%,2.71%,3.15%,5.31%,2.54%,4.29%,2.29%,1.21%,1.12%
COc1cccc(-n2ncc3c(N/N=C/c4ccc(C(=O)NCCN(C)C)cc4)ncnc32)c1,6.33%,2.63%,4.71%,2.79%,1.97%,4.28%,20.5%,1.32%,5.04%,3.7%
CS(=O)(=O)CCNCc1ccoc1-c1ccc2ncnc(Nc3ccc(OCc4ccccc4)cc3)c2c1,1.7%,0.9%,1.39%,-0.04%,0.54%,-0.54%,-1.25%,0.33%,-0.34%,-1.21%
COc1cccc(Nc2nccc(-c3cnn4ncccc34)n2)c1,37.4%,4.36%,41.4%,5.54%,37.6%,1.94%,14.5%,-0.56%,-0.01%,-0.95%
